Compound activity: PubChem, Small Molecule Screening Facility, UW Madison
The entries come from a sample that favours hits as a whole.
RMI FANCM FP – blocks RMI1/RMI2 complex binding to FANCM MM2 peptide | Fluorescence polarization, RMI core complex with F-MM2 peptide; stronger effect = lower value | hit rate 0.58% among 70,000 | FP signal (polarization) at 33 µM; in the data active means FP signal below about 40
Numbers without * were called inactive; ! = a repeat was not active.

SMILES	RMI FANCM FP
CCOCCCN1COc2ccc3c(=O)c(-c4ccc(Cl)cc4)coc3c2C1	63
CCCN1CCCc2cc(CCNC(=O)COc3ccccc3F)ccc21	63
N#Cc1c(-c2ccco2)cc(-c2ccco2)[nH]c1=O	-9
Clc1ccc2c(Nc3ccc4c(c3)OCO4)ccnc2c1	58
O=C(CCc1ccccc1)NC1CC(=O)N(c2ccc(F)cc2)C1 (stereo not drawn)	53
CCOc1ccc(NC(=O)N2CCN(c3ccc4nnc(C)n4n3)CC2)cc1	67
COc1ccc(CCNC(=O)CSc2nnc(NC(=O)Nc3ccccc3)s2)cc1OC	56
O=C(NCCn1ncccc1=O)C1CCCC1	65
Oc1c(Cl)cc(Cl)cc1C=Nc1ccc2nc[nH]c2c1	12*
CCOC(=O)c1c(-c2ccc(C)c(C)c2)csc1NC(=O)CSc1nnc2scc(-c3ccccc3)n12	76
O=[N+]([O-])c1cccc(/C=N\Nc2nc(-c3ccc(Cl)c(Cl)c3)cs2)c1	58
Cn1c(=O)c2c(O)c(C=Nc3cccc([N+](=O)[O-])c3)c(=O)n(C)c2n(C)c1=O	28*
C=CCC1(C#N)C(=S)NC(C)=C(C(C)=O)C1c1ccc(Cl)cc1 (stereo not drawn)	58
O=C(NCCCl)NCc1n[nH]c(=O)c2ccccc12	55
O=C(CCN1C(=O)/C(=C\c2ccco2)SC1=S)Nc1cccc(Br)c1	9*
O=C(NCCOc1ccc2nnc(-c3ccccc3)n2n1)Nc1ccc(Cl)c(Cl)c1	73
Cc1ccc(-c2ccc(/C=C(\C#N)c3nc4ccccc4s3)o2)c([N+](=O)[O-])c1	60
CCOc1ccc(OCCNC(=O)C2CCCC2)cc1	63
Cc1ccc(S(=O)(=O)N=C2C=CC(=NS(=O)(=O)c3ccc(C)cc3)C=C2)cc1	0*
COc1ccc(C2C(C#N)=C(N)Oc3cc(C)n(Cc4cccs4)c(=O)c32)c(OC)c1OC (stereo not drawn)	64
CCOC(=O)c1c(NC(=O)CSc2nc(N)cc(=O)[nH]2)sc2c1CCC2	60
Cn1c(=NC(=O)C2CCN(S(=O)(=O)c3ccc(Cl)s3)CC2)sc2cc([N+](=O)[O-])ccc21	54
O=C(Nc1ccccc1C(=O)NCCCn1ccnc1)c1ccc([N+](=O)[O-])cc1	58
COc1ccc(-c2c(C#N)c(SCC(=O)c3ccc4c(c3)OCCO4)nc3c2C(=O)CC(C)(C)C3)cc1	164
COc1ccc(-c2nc(SC(CC(=O)NCCc3ccccc3)c3cccs3)n[nH]2)cc1 (stereo not drawn)	53
SMILES	RMI FANCM FP
CCOC(=O)N1CCN(C(=O)CN2C(=O)NC3(CCCCC3C)C2=O)CC1 (stereo not drawn)	72
CC(C)=CCCC(C)C1CC[C@@]2(C)C3=C(CC[C@]12C)C1(C)CCC(O)C(C)(C)C1CC3 (stereo partly drawn)	61
O=C1CNC(=S)N1Cc1ccco1	51
S=c1nccc(-c2ccc(-c3cccs3)s2)[nH]1	33*
CC(=O)N1CCc2c(sc(N)c2C(N)=O)C1	69
COCCN1CCC(CNC(=O)C(=O)Nc2ccc(C(C)C)cc2)CC1	81
Cc1cc2cc(CNC(=O)c3ccccc3F)ccc2n1C	58
O=C1NCCN1CCNS(=O)(=O)c1cccc2cccnc12	56
Cc1ccccc1N1C(=O)c2cccc3c(C(=O)O)ccc(c23)C1=O	60
COc1ccc(C2CNN=C2C(=O)c2ccc3ccccc3c2)cc1 (stereo not drawn)	58
CO/N=C(/C(=O)N[C@@H]1C(=O)N2C(C(=O)O)=C(C[N+]3(C)CCCC3)CS[C@H]12)c1csc(N)n1	50
COc1ccc(-c2cc3c(SCC(=O)Nc4ccc(C(C)=O)cc4)nccn3n2)cc1	88
CCN1CCc2c(sc(NC(=O)CCS(=O)(=O)c3ccc(C)cc3)c2C(N)=O)C1	34*
CCOC(=O)c1c(NC(C)=O)sc(C)c1C	56
CCN1CCc2c(sc(NC(=O)CS(=O)(=O)c3ccc(F)cc3)c2C(N)=O)C1	13*
CCN(CC)CCN(C(=O)c1ccc(S(=O)(=O)N(CC)c2ccccc2)cc1)c1nc2cc3c(cc2s1)OCCO3	40*
O=C(Cc1cccs1)Nc1ccc2c(c1)CN(C(=O)c1ccccc1)CC2	70
Cc1cc(NC(=O)CN2CC3CC(C2)c2cccc(=O)n2C3)nc2c1c(=O)oc1ccccc12 (stereo not drawn)	31*!
O=C(Nc1ccc(Cl)cc1)N1CCC(c2nnc(-c3ccco3)s2)CC1	62
C/C(=N\NC(=O)CCCC(=O)O)c1c(-c2ccccc2)c2cc(Cl)ccc2[nH]c1=O	60
Nc1ncnc(NNC(=O)CNC(=O)c2cccs2)c1[N+](=O)[O-]	63
O=C(Oc1ccc2ccccc2c1)c1ccc([N+](=O)[O-])cc1Cl	57
O=C(Nc1ccc2oc(=O)ccc2c1)c1ccc(F)cc1	63
O=c1cc(O)cc(/C=C/c2ccc(O)c(O)c2)o1	15*
